Results published in PubChem BioAssay (NCATS).
Inconclusive results are not listed. Where a call stands in place of a potency, no number is given. Activity calls are given as the source filed them. Unless noted, calls come from the whole dose curve.

Experiments:
[1] = Primary qHTS for small molecule stabilizers of the endoplasmic reticulum resident proteome: Secreted ER Calcium Modulated Protein (SERCaMP) assay (AID 1508630; active = well fitted curve in the direction sought with a large enough effect; an effect the other way counts as inactive or inconclusive)
Summary of the method: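 The SH-SY5Y reporter protocol was run at 3 concentrations up to 38.3 uM (primary) or 11 concentrations (follow-up): 16 h compound, 100 nM thapsigargin for 4 h, then extracellular luciferase luminescence.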

[2] = A High-Content qHTS Against Drug Library for the Identification of Small Molecules that Inhibit DYT1 Early Onset Primary Dystonia-Associated Cell Pathology (AID 1645839)
Summary of the method: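 High-content imaging quantified EGFP-TorsinA mislocalization in HEK293-derived cells inducibly expressing DYT1 mutant torsinA, after 48 h exposure to compound given together with tetracycline induction. Cell count served as a toxicity channel alongside %pathology.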

[3] = molecular target: Cytochrome P450 2D6 (Homo sapiens) (UniProt P10635); experiment: Cytochrome P450 family 2 subfamily D member 6 (CYP2D6) small molecule antagonists: luciferase biochemical (cell-free) qHTS assay (AID 1645840; active = well fitted curve in the direction sought with a large enough effect in the repeat runs; an effect the other way counts as inactive or inconclusive; note: nearly all actives have a fitted effect of over 55% in size; note: potency is the fitted concentration of half-maximal effect)
Cytochrome P450 2D6 (Homo sapiens), sequence (P10635 whole entry, looked up): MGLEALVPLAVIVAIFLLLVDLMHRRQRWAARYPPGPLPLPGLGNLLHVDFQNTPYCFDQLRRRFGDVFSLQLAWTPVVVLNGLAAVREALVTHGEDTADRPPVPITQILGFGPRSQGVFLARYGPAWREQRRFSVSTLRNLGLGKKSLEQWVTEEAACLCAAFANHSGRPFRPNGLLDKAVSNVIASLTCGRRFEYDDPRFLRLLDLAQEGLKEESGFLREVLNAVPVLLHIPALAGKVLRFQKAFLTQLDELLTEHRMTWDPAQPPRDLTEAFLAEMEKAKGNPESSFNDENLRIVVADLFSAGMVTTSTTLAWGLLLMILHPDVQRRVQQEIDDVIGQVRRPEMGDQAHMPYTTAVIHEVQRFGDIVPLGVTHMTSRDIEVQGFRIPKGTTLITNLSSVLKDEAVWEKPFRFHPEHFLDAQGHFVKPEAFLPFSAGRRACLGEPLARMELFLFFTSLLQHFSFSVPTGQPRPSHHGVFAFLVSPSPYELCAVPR
Summary of the method: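 P450-Glo CYP2D6 system: proluciferin substrate converted by enzyme to luciferin, read by luminescence proportional to activity. Enzyme-substrate mix with compound 10 min at room temperature, then NADPH regeneration 1 h before detection reagent.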

[4] = molecular target: Cytochrome P450 2C9 (Homo sapiens) (UniProt P11712); experiment: Cytochrome P450 family 2 subfamily C member 9 (CYP2C9) small molecule antagonists: luciferase biochemical (cell-free) qHTS assay (AID 1645842; active = well fitted curve in the direction sought with a large enough effect in the repeat runs; an effect the other way counts as inactive or inconclusive; note: nearly all actives have a fitted effect of over 55% in size; note: potency is the fitted concentration of half-maximal effect)
Cytochrome P450 2C9 (Homo sapiens), sequence (P11712 whole entry, looked up): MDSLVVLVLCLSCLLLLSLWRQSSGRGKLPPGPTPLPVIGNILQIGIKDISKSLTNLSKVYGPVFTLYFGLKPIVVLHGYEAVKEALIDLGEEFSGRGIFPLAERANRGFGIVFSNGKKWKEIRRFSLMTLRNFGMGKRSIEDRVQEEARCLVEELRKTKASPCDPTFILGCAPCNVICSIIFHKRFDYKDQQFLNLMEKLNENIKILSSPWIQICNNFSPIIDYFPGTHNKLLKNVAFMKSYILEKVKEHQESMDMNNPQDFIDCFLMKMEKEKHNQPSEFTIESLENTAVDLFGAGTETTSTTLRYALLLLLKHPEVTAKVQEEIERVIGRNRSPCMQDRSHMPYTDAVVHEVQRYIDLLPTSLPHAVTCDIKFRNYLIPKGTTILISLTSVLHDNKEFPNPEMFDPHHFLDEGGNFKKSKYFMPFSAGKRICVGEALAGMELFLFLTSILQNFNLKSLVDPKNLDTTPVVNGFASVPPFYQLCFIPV
Summary of the method: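 P450-Glo CYP2C9 system: proluciferin substrate with enzyme in mix containing 0.4% BSA, 10 min at room temperature, then NADPH regeneration solution added and incubated 1 h at 37C. Detection reagent stopped reaction; luminescence read after 20 min as RLU.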

Papain (Carica papaya) = Papain (Carica papaya) (UniProt P00784); experiment: Primary qHTS assay for inhibitors of the protease papain (AID 1645873; active = well fitted curve in the direction sought with a large enough effect; an effect the other way counts as inactive or inconclusive;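 note: papain turnover of Z-FR-AMC read as the AMC fluorescence gain over 10 min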)
Papain (Carica papaya), sequence (P00784 whole entry, looked up): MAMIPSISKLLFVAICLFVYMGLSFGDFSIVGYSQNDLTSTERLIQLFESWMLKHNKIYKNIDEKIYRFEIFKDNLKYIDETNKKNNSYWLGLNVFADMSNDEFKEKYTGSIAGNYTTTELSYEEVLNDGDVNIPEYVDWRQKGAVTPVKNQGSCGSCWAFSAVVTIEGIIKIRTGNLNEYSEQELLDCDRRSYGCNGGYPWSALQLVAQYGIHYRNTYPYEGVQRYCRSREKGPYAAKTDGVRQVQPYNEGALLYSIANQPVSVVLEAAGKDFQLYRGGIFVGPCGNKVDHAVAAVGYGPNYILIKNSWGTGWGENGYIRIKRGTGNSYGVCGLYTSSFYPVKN

[5] = Cytotoxicity counterscreen for inhibitors of SARS-CoV-2 cell entry (AID 1645845); note: nearly all actives have a fitted effect of over 50% in size
Summary of the method: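 ATP-content luminescence (ATPLite 1step, 15 min RT) read after 48 h compound exposure of Expi293F cells stably expressing human ACE2; normalized to cells-only wells and media-only wells.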

[6] = Primary qHTS to identify inhibitors of SARS-CoV-2 cell entry (AID 1645846); conditions: activity change, negative = inhibition: at 57.1 µM (top of the series) unless noted; note: nearly all actives have a fitted effect of over 45% in size; note: potency is the fitted concentration of half-maximal effect
Summary of the method: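 Inhibition of spike-mediated entry was scored in human ACE2-transfected Expi293F cells. Particles were MLV-pseudotyped with Wuhan-Hu-1 S carrying a 19-aa C-terminal deletion; signal was luciferase after two days, scaled between spike PP and fusion-protein-free PP.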

[7] = Confirmatory qHTS to identify inhibitors of SARS-CoV-2 cell entry (AID 1645844); note: potency is the fitted concentration of half-maximal effect; nearly all actives have a fitted effect of over 45% in size
Summary of the method: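 Luminescence entry read-out after 48 h: spike-pseudotyped MLV particles (Wuhan-Hu-1, 19-aa C-terminal truncation) added to compound-pretreated (1 h) HEK293-ACE2 cells; Data were normalised to bald PP and spike PP wells.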

NCCc1ccc(O)cc1
Potency [1]: inactive | outcome [2]: inactive | Potency [3]: 13.8 µM (active) | Potency [4]: inactive | outcome (Papain (Carica papaya)): inactive

O=C1OC(CCN2CCCCC2)OC1(c1ccccc1)c1ccccc1 (centres undefined)
Potency [1]: inactive | Potency [3]: 0.617 µM (active)

Cc1ncsc1CCCl
Potency [1]: inactive | outcome [2]: inactive | Potency [3]: inactive | Potency [4]: inactive | Potency [5]: inactive | activity change, negative = inhibition [6]: -22.5% | outcome (Papain (Carica papaya)): inactive

CC(C(=O)c1ccccc1)N(C)C (centres undefined)
Potency [1]: inactive | outcome [2]: inactive | Potency [4]: inactive

C[C@]12CC[C@H]3[C@@H](CCC4=CC(=O)CC[C@@H]43)[C@@H]1CC[C@@H]2OC(=O)CCC1CCCCC1
Potency [1]: inactive | outcome [2]: inactive | Potency [4]: 24.5 µM (active) | Potency [5]: inactive

O=C1OC(c2ccc(O)c(S(=O)(=O)O)c2)(c2ccc(O)c(S(=O)(=O)O)c2)c2c(Br)c(Br)c(Br)c(Br)c21
Potency [1]: inactive | outcome [2]: inactive | Potency [4]: inactive | Potency [6]: inactive

COP(=S)(OC)Oc1cc(Cl)c(Cl)cc1Cl
Potency [1]: inactive | outcome [2]: inactive | Potency [3]: inactive | Potency [4]: 6.92 µM (active) | Potency [5]: inactive | Potency [6]: inactive

COc1ccc2c(c1OC)C(=O)O[C@H]2[C@@H]1c2cc3c(cc2CCN1C)OCO3
outcome (Papain (Carica papaya)): inactive

Nc1ccn([C@@H]2O[C@H](CO)[C@@H](O)C2O)c(=O)n1 (some centres undefined)
Potency [7]: 4.29 µM (active) | Potency [5]: inactive

N[C@@H](CCC(=O)N[C@@H](CS)C(=O)NCC(=O)O)C(=O)O
Potency [5]: inactive

C[n+]1c2cc(N)ccc2cc2ccc(N)cc21 (tested in a mixture with another compound)
Potency [7]: 6.07 µM (active) | Potency [6]: 7.94 µM (active)

COC(=O)C1=C(C)NC(C)=C(C(=O)OCC(C)=O)C1c1ccccc1[N+](=O)[O-] (centres undefined)
Potency [7]: 34.1 µM (active) | Potency [5]: inactive
